Calls of active or inactive are those of the source. The rule behind the calls is not given here.
System: HIV-1 nucleocapsid protein NCp7 (binding to TG oligonucleotide)
Experiment: HIV Nucleocapsid (AID 346);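 note: potency is for inhibitors that block NC binding and lower polarization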
Settings: HIV-1 NC / fluorescein-TGTGTGTG probe, fluorescence polarization
Summary of the method: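 NCp7 100 nM + fluorescein TG4xF 10 nM; Hepes pH 7.5/250mM NaCl/1uM ZnCl2/0.004% PEG 20000; 1 hr RT; FP, 45 s exposure; oligo-only wells as negative control.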
Potency is the fitted concentration of half-maximal effect.

Row | SMILES | Potency
1 | CN(C)c1ncc2ncc(=O)n(Cc3ccc(F)cc3)c2n1 | > 20 µM (inactive)
2 | O=c1c(-c2cccs2)nc2cnc(N3CCNCC3)nc2n1Cc1cccs1 | > 20 µM (inactive)
3 | O=C(Nc1ccccc1)N1CCCC2(CCN(C(=O)c3cnccn3)CC2)C1 | > 20 µM (inactive)
4 | Cc1noc(C)c1-c1cncnc1NCCN1CCOCC1 | > 20 µM (inactive)
5 | O=c1c(-c2cccc(Cl)c2)nc2cncnc2n1-c1ccccc1 | > 20 µM (inactive)
6 | Cc1ccccc1-c1nccc(Nc2ccc(F)cc2)n1 | > 20 µM (inactive)
7 | COCC(=O)N1CCC2(CCCN(Cc3ccc(C#N)cc3)C2)CC1 | > 20 µM (inactive)
8 | COCCNc1ccnc(-c2ccccc2CN(C)C)n1 | > 20 µM (inactive)
9 | COc1cccc(Cn2c(=O)c(CCc3ccccc3)nc3cnc(N(C)C)nc32)c1 | > 4 µM (inactive)
10 | CCNc1ncc2nc(-c3cc(F)cc(F)c3)c(=O)n(Cc3ccc(F)cc3)c2n1 | > 4 µM (inactive)
11 | CS(=O)(=O)Nc1cccc(-c2cncnc2Nc2ccccc2)c1 | > 20 µM (inactive)
12 | N#Cc1cccc(-c2cncnc2NCc2ccccc2)c1 | > 20 µM (inactive)
13 | FC(F)(F)c1ccccc1-c1nc(N2CCNCC2)c2ccccc2n1 | > 20 µM (inactive)
14 | COc1cccc(-c2nc(N(C)Cc3ccco3)c3ccccc3n2)c1 | > 20 µM (inactive)
15 | Cc1cccc(CNc2ncncc2-c2ccccc2C(F)(F)F)c1 | > 20 µM (inactive)
16 | COCCn1c(=O)c(-c2cc(F)cc(F)c2)nc2cnc(Nc3cccc(OC)c3)nc21 | 3.99 µM (active)
17 | NC(=O)c1ccccc1-c1nc(-n2ccnc2)c2ccccc2n1 | > 20 µM (inactive)
18 | O=C(c1csnn1)N1CCC2(CC1)CCN(C(c1ccccc1)c1ccccc1)CC2 | > 20 µM (inactive)
19 | O=c1c(-c2cccc(F)c2)nc2cncnc2n1Cc1ccccc1Cl | > 20 µM (inactive)
20 | COCC(=O)N1CCC2(CC1)CN(c1cccc(-c3ccccc3)c1)C2 | > 20 µM (inactive)

Row | SMILES | Potency
21 | CN(C)Cc1ccccc1-c1cncnc1NCc1ccccc1 | > 20 µM (inactive)
22 | COc1ccc(-n2c(=O)c(-c3cccc(Cl)c3)nc3cncnc32)cc1 | > 4 µM (inactive)
23 | O=c1c(-c2ccc(Cl)cc2)nc2cnc(N3CCOCC3)nc2n1C1CC1 | > 20 µM (inactive)
24 | Cc1cnc(CNc2cc(-c3ccccc3Cl)ncn2)cn1 | > 20 µM (inactive)
25 | CNc1nc(-c2ccoc2)nc2ccccc12 | > 20 µM (inactive)
26 | O=c1cnc2cnc(Nc3ccccc3)nc2n1Cc1ccc(F)cc1 | > 20 µM (inactive)
27 | COCCn1c(=O)c(-c2cn(C)c3ccccc23)nc2cnc(N3CCNCC3)nc21 | > 20 µM (inactive)
28 | Cn1cccc1C(=O)N1CCC2(CC1)CN(C(=O)Nc1ccccc1)C2 | > 20 µM (inactive)
29 | Cn1cccc1C(=O)N1CCC2(CCCN(c3ccccc3)C2)CC1 | > 20 µM (inactive)
30 | O=c1c(-c2ccc(Cl)cc2)nc2cncnc2n1Cc1ccc(F)cc1 | > 20 µM (inactive)
31 | CCNc1ncc2nc(-c3ccc(OC)cc3)c(=O)n(Cc3cccc(OC)c3)c2n1 | 4.61 µM (active)
32 | COc1cccc(Cn2c(=O)c(-c3cccc(F)c3)nc3cncnc32)c1 | > 20 µM (inactive)
33 | COCCn1c(=O)c(C)nc2cnc(Nc3cccc(OC)c3)nc21 | > 20 µM (inactive)
34 | CN1CCN(c2ncc3nc(-c4cccs4)c(=O)n(Cc4ccc(F)cc4)c3n2)CC1 | > 4 µM (inactive)
35 | COc1ccccc1CCn1c(=O)c(C)nc2cncnc21 | > 20 µM (inactive)
36 | Cc1cnc(CNc2cc(-c3c(C)noc3C)ncn2)cn1 | > 20 µM (inactive)
37 | COc1ccc(C(=O)N2CCC[C@@]3(CCN(Cc4ccc(C#N)cc4)C3)C2)cc1 | > 20 µM (inactive)
38 | Cc1noc(C)c1-c1nccc(NCCN2CCOCC2)n1 | > 20 µM (inactive)
39 | O=S(=O)(c1ccccc1)N1CCC2(CCCN(C(c3ccccc3)c3ccccc3)C2)CC1 | > 20 µM (inactive)
40 | Cc1ccccc1-c1ccc2ncnc(-n3ccnc3)c2c1 | > 20 µM (inactive)

— PubChem BioAssay (NCATS)
